This is a sample that favours compounds with a hit; in the whole collection about 20% have one here.
CHX counter – counter-screen hit for Shiga toxin inhibitors, cycloheximide; cell reporter, cycloheximide protein synthesis inhibition counterscreen; max response, %; hit rate 12% among 300,000; AID 2314; in the data active = max response mostly above about 13%, no sharp cut-off; inactive = mostly below about 14%; also: read at 38.3 µM for the half of the compounds with a filed dose
Shiga toxin inh – inhibitors of Shiga toxin in Vero cells; inhibition, % at 38.7 µM; hit rate 9.2% among 290,000; Vero cells, Shiga toxin protein synthesis inhibition reporter; in the data active = inhibition mostly above about 28%, no sharp cut-off; inactive = mostly below about 43%
Pf growth 48h – P. falciparum growth inhibition at 48 hours (one generation); P. falciparum luciferase growth in erythrocytes, 48 h; Potency, µM (series often up to 28.7 µM), usual class: inhibitors; hit rate 5.9% among 310,000
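Growth was read as firefly luciferase luminescence after a 48 h, 37 C, 5% CO2 exposure of compounds to reporter-bearing P. falciparum cultures (0.1% parasitemia, 2% hematocrit final) in Albumax-supplemented RPMI 1640.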
Pf growth 96h – P. falciparum growth inhibition at 96 hour, primary screen for plastid delayed-death inhibitors; P. falciparum luciferase reporter growth, 96 h; Potency, µM (titrated, usually from 28.7 µM), hits mostly inhibitors; hit rate 6.9% among 320,000; AID 504834
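96 h incubation, 37 C, 5% CO2, of luciferase-reporter P. falciparum-infected RBCs (2% hematocrit, 0.05% parasitemia final) with test compounds; endpoint luminescence.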
HCMV inh – inhibitors of human cytomegalovirus | AID 1259415 | HFF cells, HCMV-luciferase reporter, 72 h; active compounds read low | hit rate 4.5% among 410,000 | activity change, negative = inhibition, % at 57.5 µM; in the data active = activity change below about -60%; inconclusive = no clear call, values can overlap the other calls; inactive = above about -39%
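HFF cells seeded 16 h at 37C, treated with compounds, infected with luciferase-reporter HCMV at MOI 1 PFU/cell; luciferase read at 72 h post infection, normalized to buffer-only and Salinomycin controls.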
Large screens that a line does not name were inactive. Unless noted, calls follow the shape of the dose curve; as a rule, active = well fitted inhibition curve with a large enough effect; inconclusive = small, poorly fitted or top-dose-only effect, or another doubt; inactive = no such curve, though single readings can be large or run the other way.

COc1ccc2nc(NC(=O)c3cccnc3SC)sc2c1	CHX counter 61, Shiga toxin inh 35
O=C(CCC(=O)N1CCOc2ccc(Cl)cc21)NCCCN1CCN(Cc2ccccc2)CC1	Pf growth 48h inconclusive
COc1cccc(CN(C)C[C@@H]2OCc3ccccc3-c3c(n(C)c4ccccc34)C(=O)N([C@@H](C)CO)C[C@H]2C)c1	HCMV inh -105 (no result: CHX counter, Shiga toxin inh, Pf growth 48h, Pf growth 96h)
CC(C(=O)N1CCc2ccccc21)n1cnc2c1c(=O)n(C)c(=O)n2C (stereo not drawn)	none (no result: CHX counter, Shiga toxin inh)
COc1ccc(C2=NOC(Cn3nc(C(=O)O)cc3-c3ccccc3)C2)cc1 (stereo not drawn)	none
CC(=O)Oc1ccc(C(=O)NCc2ccco2)cc1	Pf growth 96h inconclusive
O=[N+]([O-])c1ccccc1NC(=S)N/N=C/c1ccc(O)c(O)c1	CHX counter 22, Shiga toxin inh 74, HCMV inh inconclusive
Cc1ccc(NC(=O)/C(=C/c2cccc([N+](=O)[O-])c2)NC(=O)C2CCCCC2)cc1	Pf growth 48h inconclusive (no result: Pf growth 96h)
CC(C)(C)OC(=O)N1CCC(c2c(C(=O)NCCc3ccccc3)cnn2-c2ccc(F)cc2)CC1	none (no result: CHX counter, Shiga toxin inh, Pf growth 48h, Pf growth 96h)
COc1cccc(Nc2nc(-c3sc(N)nc3C)cs2)c1	CHX counter 23, Shiga toxin inh active, Pf growth 48h inconclusive (no result: Pf growth 96h)
CC(=O)Nc1ccc(CNc2ncnc3ccc(-c4c(C)noc4C)cc23)cc1	Pf growth 48h inconclusive, Pf growth 96h inconclusive
Cc1ccc(CNC(=O)O[C@H]2CC[C@@]34CCCN3C(=O)CCC[C@H]4[C@H]2Cc2ccccc2)o1	none (no result: CHX counter, Shiga toxin inh, Pf growth 48h, Pf growth 96h)
COc1ccc(-n2nc(C(=O)NCC(=O)N3CCN(c4ccccn4)CC3)c3ccccc3c2=O)cc1Cl	CHX counter 27.0, Pf growth 96h inconclusive
Cc1c(C(=O)Nc2ccc(-n3cnnn3)cc2)oc2ccccc12	HCMV inh -65
O=C(NNc1nc2c(F)cc(F)cc2s1)c1ccccc1	HCMV inh -70
C/C(=N\Nc1ccc(Cl)c(C(=O)O)c1)c1cccc2ccccc12	CHX counter 12
O=C(Oc1ccccc1N1C(=O)CCC1=O)c1ccco1	Pf growth 96h 9.3µM
O=C(Nc1ccc2ccccc2c1)C(c1ccccc1)C1CCCC1 (stereo not drawn)	Pf growth 48h 8.3µM, Pf growth 96h 2.1µM, HCMV inh inconclusive
COC(=O)c1sc(NC(=O)/C=C/c2ccc(C)o2)nc1C	CHX counter 33, Shiga toxin inh 56
Cc1ccc(NC(=O)C(NC2CCCC2)c2ccccc2)cc1Cl (stereo not drawn)	Pf growth 48h 13µM, Pf growth 96h 12µM
Cc1cc(NC(=O)Cn2nc([N+](=O)[O-])c(Br)c2C)no1	none
Cc1ccc(OCC(=O)N/N=C/c2ccccc2)c([N+](=O)[O-])c1	HCMV inh inconclusive
CC(=O)Nc1ccc(C)c(NS(=O)(=O)c2cccc(C(F)(F)F)c2)c1	Pf growth 48h 1.85µM, Pf growth 96h 3.7µM
O=S(=O)(NCc1cccc(Br)c1)c1ccc(-c2cc(C(F)(F)F)on2)s1	none (no result: CHX counter, Shiga toxin inh, Pf growth 48h, Pf growth 96h)
CCOc1ccc(OCC)c(NC(=O)C2CCCN(S(=O)(=O)c3cnc[nH]3)C2)c1 (stereo not drawn)	Pf growth 96h 4.7µM (no result: Pf growth 48h)
COc1cccc(NC(=O)C(=O)NCC(c2ccco2)N2CCc3ccccc3C2)c1 (stereo not drawn)	Pf growth 48h 11.7µM, Pf growth 96h inconclusive (no result: CHX counter, Shiga toxin inh)
O=C(CCNC(=O)C1CCN(S(=O)(=O)c2ccccc2)CC1)NCc1ccc(Cl)cc1	none
Nc1cccc(-c2nc3cc(S(=O)(=O)c4ccc5oc(-c6cccc(N)c6)nc5c4)ccc3o2)c1	Pf growth 48h inconclusive, HCMV inh -83
Cc1onc(-c2c(Cl)cccc2Cl)c1/C(N)=N/OC(=O)N(C)C	Pf growth 48h inconclusive, Pf growth 96h inconclusive
CC1(C)CC[C@]2(C(=O)O)CC[C@]3(CO)C(=CCC4[C@@]5(C)C[C@H](O)[C@H](O)[C@@](C)(C(=O)O)C5CC[C@]43C)[C@@H]2C1 (stereo partly drawn)	none (no result: CHX counter, Shiga toxin inh, Pf growth 48h, Pf growth 96h)
O=C(COc1ncnc2ccccc12)Nc1ccc(Cl)c([N+](=O)[O-])c1	none
CCOC(=O)N1CCN(C(=O)C2CCN(CC3CCCCC3)CC2)CC1	none
CN(CCc1ccccc1)C(C(=O)Nc1ccc2c(c1)OCCO2)c1ccnc2ccccc12 (stereo not drawn)	none (no result: CHX counter, Shiga toxin inh, Pf growth 48h, Pf growth 96h)
Cc1cc(C(=O)Nc2nc3ccc(S(C)(=O)=O)cc3s2)c(C)o1	CHX counter 16, Shiga toxin inh 30
COc1cccc(OC)c1OCCCOc1ccc([N+](=O)[O-])cc1Cl	HCMV inh inconclusive
COc1ccc(-c2cc3c(=O)n(CC(=O)NCCCN4CCC(N5CCCCC5)CC4)ncn3n2)cc1	Pf growth 48h inconclusive, Pf growth 96h inconclusive
O=c1oc2ccc(Cl)cc2nc1/C=C(\O)c1ccco1	CHX counter 25.4, Shiga toxin inh 41.5, Pf growth 48h inconclusive, Pf growth 96h 14.7µM
COc1ccc(-c2ccc(C(C)=O)cc2)cc1C1C2C=CCCC2(C)C(=O)N1Cc1ccccc1 (stereo not drawn)	none (no result: Pf growth 48h, Pf growth 96h, HCMV inh)
CC(=O)c1cccc(N/C=C\C(=O)c2ccc(C)cc2)c1	CHX counter 42, Shiga toxin inh 65
CCC(C)NC(=O)C1CCC(CNS(=O)(=O)c2cccc3nsnc23)CC1 (stereo not drawn)	none
CCCCCn1c(CN2CCN(Cc3ccccc3)CC2)nc2c1c(=O)n(C)c(=O)n2C	Pf growth 48h 8.3µM, Pf growth 96h inconclusive
Oc1cccc[c]1[Hg][Cl]	Pf growth 48h 1.07µM, Pf growth 96h 1.07µM (no result: CHX counter, Shiga toxin inh, HCMV inh)
O=C(NCc1cccnc1)/C(=C\c1ccc(-c2ccc(Cl)c(Cl)c2)o1)S(=O)(=O)c1ccccc1	Pf growth 48h inconclusive, Pf growth 96h inconclusive, HCMV inh -102
CN(C)CCCn1cnc2c(c1=N)C(c1ccccc1)c1ccc3ccccc3c1O2 (stereo not drawn)	Pf growth 48h 1.5µM, Pf growth 96h 2.1µM, HCMV inh -98
CC(=O)c1ccc(NC(=O)CCNC(=O)c2ccccc2Cl)cc1	none
Cc1cc(C)cc(C(=O)Nc2cccc(NC(=O)c3ccco3)c2)c1	CHX counter 20.7, Pf growth 48h inconclusive, HCMV inh -72.6
Cc1cc(C(=O)OC(C(=O)Nc2ccc(C)c(Cl)c2)c2ccccc2)c(C)o1 (stereo not drawn)	Pf growth 48h 10µM, Pf growth 96h inconclusive
CCOc1ccc(Nc2oc(-c3ccc(Cl)cc3)nc2C#N)cc1	CHX counter 9.8
Cc1ccc(-n2c(=O)[nH]c3cc(C(=O)NCCc4ccccc4)ccc3c2=O)cc1	none (no result: CHX counter, Shiga toxin inh, Pf growth 48h, Pf growth 96h)
CC1=NN(c2nc3ccccc3[nH]2)C(=O)/C1=C/N(C)C	Pf growth 96h inconclusive (no result: HCMV inh)
COc1ccc(-n2c(C)cc(C(=O)CN3CCCCC3)c2C)cc1	Pf growth 48h inconclusive, Pf growth 96h inconclusive, HCMV inh inconclusive
O=C(c1ccc(Cl)c([N+](=O)[O-])c1)N(Cc1ccccc1)C1CCS(=O)(=O)C1 (stereo not drawn)	HCMV inh inconclusive
C(=N\NC(=Nc1ccccc1)c1ccccn1)/c1ccccn1	CHX counter 14.1, Pf growth 48h inconclusive
O=C(c1ccc(-c2ccc(Cl)cc2)o1)N1CCN(c2ccc([N+](=O)[O-])cc2Cl)CC1	Pf growth 48h inconclusive, Pf growth 96h inconclusive, HCMV inh -80
COc1cc(CCC(=O)OCC(=O)N(CCC#N)c2ccccc2)cc(OC)c1OC	none

Compound activity: PubChem, National Center for Advancing Translational Sciences (NCATS)
